Values joined by “and” are separate entries in the source; they are usually repeats but may differ in a detail not shown here. Equal values may be shown once. Inconclusive results are not listed. Entries that show only a call come without a potency. A structure can be active in one record and inactive in another. Active and inactive are the calls of the source. Unless noted, calls follow the shape of the dose curve; as a rule, active = well fitted curve in the direction sought with a large enough effect in the repeat runs; inconclusive = weak or mixed curves; inactive = no such curve, though single readings can be large; an effect the other way counts as inactive or inconclusive.
Columns and labels:
[1] = A CellTox Green Cytotoxicity Assay to monitor cytotoxicity in HepG2 cells - 8 hour (AID 1224890); also: nearly all actives have a fitted effect of over 45% in size
In short: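 Cells and non-lytic dye reagent are dispensed together (600 HepG2 cells/well) and incubated 5 h before DMSO compound transfer. Kinetic fluorescence is then recorded in the same wells during 40 h at 37 C.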

[2] = qHTS assay to identify small molecule antagonists of the estrogen receptor alpha (ER-alpha) signaling pathway using the BG1 cell line in the presence of 0.1 nM 17-beta-estradiol - cell viability counter screen (AID 1259241); also: nearly all actives have a fitted effect of over 40% in size; also: potency is read from the fitted curve at half-maximal effect
In short: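 The cell line endogenously expresses full-length ER-alpha and carries four EREs driving luciferase. Cells are cultured 5 days hormone-free, treated 22 hr with compounds and 0.1 nM estradiol, then viability is read by fluorescence.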

[3] = qHTS assay to identify small molecule antagonists of the androgen receptor (AR) signaling pathway using the MDA cell line in the presence of 0.5 nM R1881 - cell viability counter screen (AID 1259242); also: nearly all actives have a fitted effect of over 45% in size; also: potency is read from the fitted curve at half-maximal effect
In short: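 Steps: plate MDA-kb2 cells, rest 5 hr at 37C without CO2; pin in compounds in DMSO; add R1881 to 0.5 nM final; incubate 16 hr; add CellTiter-Fluor, 30 min; read fluorescence.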

[4] = qHTS assay to identify small molecule phospholipidosis (PLD) inducers (AID 1259344; active = well fitted curve in the direction sought with a large enough effect; an effect the other way counts as inactive or inconclusive)
In short: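 Cells (HepG2, 900 per well) attach for 4 h, receive LipidTOX Red and compound together, incubate 24 h at 37 C, are fixed 30 min with paraformaldehyde/Hoechst, then imaged at one site per well.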

[5] = qHTS assay to identify small molecule HDAC inhibitors (AID 1259364);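 also: wild-type HCT-116 cells with endogenous class I/II HDAC activity; top concentration of the series differs between compounds; nearly all actives have a fitted effect of over 45% in size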
In short: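 Cells (HCT-116, wild type) are seeded at 1,500 per well, incubated overnight, treated with compound in DMSO for 2 hr, then developed with HDAC-Glo I/II reagent for 30 min at room temperature.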

[6] = qHTS assay to identify small molecule HDAC inhibitors - cell viability counter screen (AID 1259365); also: series mostly up to about 92 µM; nearly all actives have a fitted effect of over 50% in size
In short: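 Viability readout: CellTiter-Glo luminescence. Wild-type HCT-116 cells, 2hr compound treatment following overnight attachment at 37 C.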

[7] = qHTS assay to identify small molecule agonists of the sonic hedgehog signaling (Shh) pathway - cell viability counter screen (AID 1259366); also: nearly all actives have a fitted effect of over 50% in size; also: potency is read from the fitted curve at half-maximal effect
In short: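 Viability measured fluorometrically (CellTiter-Fluor, 1hr, 37C) in 3T3 Gli1-Luc reporter cells after 23hr compound exposure within a 24hr incubation at 37C/5% CO2.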

[8] = qHTS assay to identify small molecule antagonists of the sonic hedgehog signaling (Shh) pathway - cell viability counter screen (AID 1259367); also: nearly all actives have a fitted effect of over 55% in size; also: potency is read from the fitted curve at half-maximal effect
In short: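 Cytotoxicity was assessed in parallel with Shh reporter activity by measuring live-cell protease fluorescence (CellTiter-Fluor) in NIH/3T3 cells stably carrying Gli1-Luc, treated with compound under conditioned medium stimulation for 23 hr plus 1 hr reagent incubation.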

[9] = qHTS assay to identify small molecule agonists of the sonic hedgehog signaling (Shh) pathway (AID 1259368; calls by dose curve;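 also: NIH/3T3-derived 3T3Gli1-Luc cells carrying a stable Gli1-driven firefly luciferase reporter; series mostly up to about 92 µM; nearly all actives have a fitted effect of over 15% in size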)
In short: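 Cells of a mouse NIH/3T3 clone stably expressing luciferase under the Gli1 transcriptional response element are exposed to test chemicals for 24 hr at 37 C. Pathway activation is detected as a rise in luminescence.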

[10] = qHTS assay to identify small molecule antagonists of the sonic hedgehog signaling (Shh) pathway (AID 1259369; calls by dose curve; also: nearly all actives have a fitted effect of over 45% in size; also: potency is read from the fitted curve at half-maximal effect)
In short: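 Cells are plated and held 4hr at 37 C, compounds (DMSO) are pinned in, conditioned medium is added to stimulate the pathway, and after 24hr luciferase reagent is added for 30min before luminescence is read.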

[11] = target: Estrogen receptor beta (Homo sapiens) (UniProt Q92731); assay: qHTS assay to identify small molecule agonists of the estrogen receptor beta (ER-beta) signaling pathway (AID 1259377; active = well fitted activation curve with a large enough effect in the signal ratio in the repeat runs, not every such curve was filed as active; the % refers to the signal ratio)
In short: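 A UAS-controlled beta-lactamase reporter in ER-beta-UAS-bla HEK293T cells reports receptor activation. Compounds act for 16 hr at 37C in 2% charcoal-stripped serum, and a FRET substrate is read by fluorescence after 2 hours.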

[12] = qHTS assay to identify small molecule agonists of the androgen receptor (AR) signaling pathway in the presence of an antagonist - cell viability counter screen (AID 1259379); also: nearly all actives have a fitted effect of over 25% in size; also: potency is read from the fitted curve at half-maximal effect;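 as to activity change, negative = cytotoxicity: MDA-kb2 human breast cancer cells carrying an MMTV luciferase reporter; series mostly up to about 92 µM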
In short: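 Cytotoxicity is assessed by CellTiter-Fluor in MDA-kb2 cells carrying an MMTV-driven luciferase reporter. Cells receive 3.0uM nilutamide plus compounds at 15 concentrations and incubate 16 hr at 37C without CO2 before fluorescence reading.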

[13] = qHTS assay to identify small molecule antagonists of the estrogen receptor beta (ER-beta) signaling pathway - cell viability counter screen (AID 1259382); also: series mostly up to about 92 µM; nearly all actives have a fitted effect of over 55% in size
In short: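 Cytotoxicity counter screen multiplexed with the beta-lactamase antagonist assay: GripTite HEK293T ER-beta-bla cells were treated 16 hr with test chemicals in the presence of 1nM 17-beta-estradiol, and viability was measured by CellTiter-Glo.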

[14] = target: Estrogen receptor (Homo sapiens) (UniProt P03372); assay: qHTS assay to identify small molecule antagonists of the estrogen receptor alpha (ER-alpha) signaling pathway using the BG1 cell line in the presence of 0.1 nM 17-beta-estradiol (AID 1259244); also: nearly all actives have a fitted effect of over 50% in size
In short: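 Antagonist mode: compounds in DMSO are pinned onto VM7Luc4E2 reporter cells, 0.1 nM final 17beta-estradiol is added, and after 22 h at 37C luciferase luminescence is measured with ONE-Glo.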

[15] = qHTS assay to identify small molecule agonists of the estrogen receptor beta (ER-beta) signaling pathway - cell viability counter screen (AID 1259380); also: nearly all actives have a fitted effect of over 30% in size
In short: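 Cytotoxicity is measured in parallel with the reporter screen: after 16 hr compound exposure at 37C and a 2 hr LiveBLAzer step, CellTiter-Glo is added to the same ER-beta-UAS-bla HEK293T wells and luminescence read after 30 min.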

[16] = target: Estrogen receptor (Homo sapiens) (UniProt P03372); assay: qHTS assay to identify small molecule agonists of the estrogen receptor alpha (ER-alpha) signaling pathway in the presence of an antagonist (AID 1259383; calls by dose curve; also: top concentration of the series differs between compounds; nearly all actives have a fitted effect of over 15% in size)
In short: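 Agonist-mode confirmation in the presence of the ER antagonist ICI-182,780 at 10.0nM final. Breast-derived VM7Luc4E2 reporter cells were exposed to compounds for 22hr, and ERE-driven luciferase was quantified by luminescence.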

[17] = qHTS assay to identify small molecule agonists or antagonists of the thyroid stimulating hormone receptor (TSHR) signaling pathway - wild type cell line counter screen (AID 1259384; calls by dose curve)
In short: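 Wild-type HEK293 cells were plated 18 h at 37 C/5% CO2, pin-dosed with compound plus Ro20-1724 medium, held 30 min at room temperature, then given cAMP-d2 and anti-cAMP-cryptate; fluorescence was read after 1 h. Fifteen concentrations, triplicate.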

[18] = target: Estrogen receptor beta (Homo sapiens) (UniProt Q92731); assay: qHTS assay to identify small molecule antagonists of the estrogen receptor beta (ER-beta) signaling pathway (AID 1259378; active = well fitted inhibition curve with a large enough effect in the signal ratio in the repeat runs, not every such curve was filed as active; the % refers to the signal ratio)
In short: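 ER-beta-UAS-bla HEK293T (GripTite) cells in 2% charcoal-stripped FBS medium were preincubated 6 hr at 37C, dosed with compound, then stimulated with 1 nM E2 (final) for 16 hr; beta-lactamase reporter read by B/G FRET fluorescence after 2 hr substrate loading.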

Chain of Estrogen receptor (Homo sapiens) (P03372 whole entry, looked up): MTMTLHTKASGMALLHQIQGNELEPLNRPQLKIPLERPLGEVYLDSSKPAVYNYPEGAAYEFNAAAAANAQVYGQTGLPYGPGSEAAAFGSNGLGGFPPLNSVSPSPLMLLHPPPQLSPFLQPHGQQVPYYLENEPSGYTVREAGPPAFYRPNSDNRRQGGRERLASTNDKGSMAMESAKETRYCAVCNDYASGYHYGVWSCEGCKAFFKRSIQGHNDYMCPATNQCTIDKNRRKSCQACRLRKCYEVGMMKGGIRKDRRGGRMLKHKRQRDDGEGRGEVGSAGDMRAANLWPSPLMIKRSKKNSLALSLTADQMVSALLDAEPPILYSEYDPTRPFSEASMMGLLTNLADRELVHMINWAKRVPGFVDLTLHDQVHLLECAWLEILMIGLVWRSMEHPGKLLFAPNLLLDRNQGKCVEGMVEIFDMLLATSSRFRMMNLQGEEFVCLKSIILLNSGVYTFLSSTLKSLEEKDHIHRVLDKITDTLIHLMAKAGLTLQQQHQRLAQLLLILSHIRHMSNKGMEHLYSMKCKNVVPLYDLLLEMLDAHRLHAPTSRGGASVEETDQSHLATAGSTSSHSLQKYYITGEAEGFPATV
Chain of Estrogen receptor beta (Homo sapiens) (Q92731 whole entry, looked up): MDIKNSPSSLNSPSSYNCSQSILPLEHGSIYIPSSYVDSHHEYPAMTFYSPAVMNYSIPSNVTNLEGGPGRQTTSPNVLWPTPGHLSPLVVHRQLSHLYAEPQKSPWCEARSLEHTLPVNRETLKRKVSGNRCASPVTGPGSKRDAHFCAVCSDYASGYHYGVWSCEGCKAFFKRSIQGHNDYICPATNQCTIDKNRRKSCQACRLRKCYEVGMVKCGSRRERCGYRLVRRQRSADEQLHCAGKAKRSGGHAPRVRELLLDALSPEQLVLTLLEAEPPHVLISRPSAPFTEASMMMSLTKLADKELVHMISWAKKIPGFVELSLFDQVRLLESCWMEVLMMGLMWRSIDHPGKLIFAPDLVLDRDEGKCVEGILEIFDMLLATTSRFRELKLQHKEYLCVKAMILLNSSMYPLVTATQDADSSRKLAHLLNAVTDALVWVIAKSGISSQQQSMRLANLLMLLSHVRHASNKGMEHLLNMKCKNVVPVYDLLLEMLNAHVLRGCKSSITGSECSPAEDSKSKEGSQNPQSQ

For `Nc1c(N=Nc2ccc(-c3ccc(N=Nc4cc(S(=O)(=O)O)c5ccccc5c4N)cc3)cc2)cc(S(=O)(=O)O)c2ccccc12`, the Potency [1] was “inactive”, the Potency [2] was 12.2 µM (active) and the Potency [3] was 27.3 µM (active). The Potency [4] was “inactive”, the Potency [5] was “inactive” and the Potency [6] was “inactive”. The Potency [7] was 17.2 µM (active), the Potency [8] was 15.3 µM (active) and the outcome [9] was “inactive”. For the same compound, the Potency [10] was “inactive”, the Potency [11] was “inactive” and the Potency [12] was 24.3 µM (active). For the same compound, the Potency [13] was “inactive”.
For `Cc1cc(=O)oc2cc(O)ccc12`, the Potency [1] was “inactive”, the Potency [2] was “inactive” and the Potency [3] was “inactive”. For the same compound, the Potency [14] was “inactive”, the Potency [4] was “inactive” and the Potency [5] was “inactive”. For the same compound, the Potency [6] was “inactive”, the Potency [8] was “inactive” and the outcome [9] was “inactive”. The Potency [10] was 15.4 µM (active) and 17.2 µM (active) and inactive, the Potency [12] was “inactive” and the Potency [15] was “inactive”. The Potency [13] was “inactive”, the Potency [16] was “inactive” and the Potency [17] was “inactive”.
In the case of `CN(C)CCOC(C)(c1ccccc1)c1ccccn1` (centres undefined), the Potency [1] is reported as “inactive”, the Potency [2] is reported as “inactive” and the Potency [3] is reported as “inactive”. For the same compound, the Potency [4] was “inactive”, the Potency [5] was “inactive” and the Potency [6] was “inactive”. The Potency [7] was “inactive”, the outcome [9] was “inactive” and the Potency [10] was “inactive”. For the same compound, the Potency [11] was “inactive”, the Potency [18] was “inactive” and the Potency [12] was “inactive”. For the same compound, the Potency [15] was “inactive”, the Potency [13] was “inactive” and the Potency [17] was “inactive”.
In the case of `C/C=C/C=C/C(=O)O`, the Potency [1] is reported as “inactive”, the Potency [2] is reported as “inactive” and the Potency [3] is reported as “inactive”. For the same compound, the Potency [4] was “inactive”, the Potency [5] was “inactive” and the Potency [6] was “inactive”. For the same compound, the Potency [7] was “inactive”, the Potency [8] was “inactive” and the outcome [9] was “inactive”. For the same compound, the Potency [10] was “inactive”, the Potency [11] was “inactive” and the Potency [18] was “inactive”. The Potency [12] was “inactive”, the activity change, negative = cytotoxicity [15] was -4.84% [at 8.39 µM] (inactive) and the Potency [13] was “inactive”. The Potency [17] was “inactive”.
